# Reference: PubChem BioAssay (NCI)
# Where “and” joins values, the source holds several entries; their conditions need not be identical. Equal entries are not always repeated. About 79,000 compounds went through this panel and 15% of them were active in at least one assay; those are over-represented in the sample as a whole. Some structures have more than one record in an assay (separate samples or runs), and their calls can disagree. Calls of active or inactive are those of the source. No stated cut-off is given here; in the data, active means growth inhibition above about 70%; inactive means the rest.
# Key:
# [1] = NCI Yeast Anticancer Drug Screen. Data for the rad50 strain (AID 155);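 further: 0% = growth of vehicle-only cultures of the same strain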; details: S. cerevisiae rad50 strain growth inhibition, stronger effect = higher value
# Summary of the method: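 Genetically altered yeast (DNA repair pathway); compound treatment; growth inhibition vs vehicle ctrl.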
# [2] = NCI Yeast Anticancer Drug Screen. Data for the mec2-1 strain (AID 157); details: S. cerevisiae mec2-1 strain, stronger effect = higher value
# Summary of the method: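 Each compound was tested on mec2-1 yeast, a strain altered in DNA damage repair or cell cycle control. Growth inhibition is reported relative to vehicle.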
# [3] = NCI Yeast Anticancer Drug Screen. Data for the sgs1 mgt1 strain (AID 161);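 further: 0% = growth of cultures given vehicle only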; details: S. cerevisiae sgs1 mgt1 strain, stronger effect = higher value
# Summary of the method: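 Mutant yeast exposed to compound; growth scored against vehicle-only wells.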
# [4] = NCI Yeast Anticancer Drug Screen. Data for the cln2 rad14 strain (AID 165);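 further: 0% = growth equal to vehicle treated cultures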; details: S. cerevisiae cln2 rad14 strain, stronger effect = higher value
# Summary of the method: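 Test compounds were added to cln2 rad14 yeast cultures; inhibition of growth was then determined by comparison with vehicle treatment.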
# [5] = NCI Yeast Anticancer Drug Screen. Data for the bub3 strain (AID 167); details: S. cerevisiae bub3 mutant strain, stronger effect = higher value
# Summary of the method: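 Yeast carrying a defined mutation is treated with each compound, and growth is compared with that of vehicle-exposed cells to give inhibition.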
# [6] = NCI Yeast Anticancer Drug Screen. Data for the mlh1 rad18 strain (AID 175); details: S. cerevisiae mlh1 rad18 strain growth inhibition, stronger effect = higher value
# Summary of the method: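 Inhibition values reflect reduced growth of mutant yeast versus vehicle-treated controls following compound exposure; the mutations affect DNA damage repair.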
# [7] = at 5.0 µM (retest, dose inferred, filed as 0.5)
# [8] = at 50.0 µM (retest, dose inferred, filed as 5.0)
SMILES,"growth inhibition [1, 7]","growth inhibition [1, 8]",growth inhibition ([1]; at 50.0 µM),"growth inhibition [2, 7]","growth inhibition [2, 8]",growth inhibition ([2]; at 50.0 µM),"growth inhibition [3, 7]","growth inhibition [3, 8]",growth inhibition ([3]; at 50.0 µM),"growth inhibition [4, 7]","growth inhibition [4, 8]",growth inhibition ([4]; at 50.0 µM),"growth inhibition [5, 7]","growth inhibition [5, 8]",growth inhibition ([5]; at 50.0 µM),"growth inhibition [6, 7]","growth inhibition [6, 8]",growth inhibition ([6]; at 50.0 µM)
CN(C)C(=S)SC(=S)N(C)C,97% (active) and 96% (active),99% (active) and 98% (active),97.3% (active) and 99% (active),98% (active) and 94% (active),99% (active),98.8% (active) and 98.5% (active),97% (active) and 94% (active),99% (active),99.2% (active),97% (active) and 50% (inactive),97% (active),87% (active) and 97.2% (active),99% (active) and 88% (active),99% (active) and 98% (active),98.5% (active) and 99.2% (active),99% (active) and 96% (active),99% (active),98% (active) and 98.8% (active)
COc1ccc(NC(=O)C(=O)NO)c(OC)c1,19% (inactive),94% (active),90.8% (active),-2% (inactive),96% (active),91.1% (active),9% (inactive),94% (active),91% (active),-10% (inactive),94% (active),87.9% (active),4% (inactive),93% (active),91.2% (active),-28% (inactive),95% (active),87.9% (active)
Clc1cc(Cl)c(Cl)nn1,13% (inactive),83% (active),59.6% (inactive) and 86% (active),3% (inactive),38% (inactive),2.1% (inactive) and 44.9% (inactive),-1% (inactive),24% (inactive),3.1% (inactive) and 15.5% (inactive),-8% (inactive),25% (inactive),-7.45% (inactive) and 16.4% (inactive),6% (inactive),48% (inactive),18.6% (inactive) and 60.8% (inactive),1% (inactive),45% (inactive),15.8% (inactive) and 25% (inactive)
O=[N+]([O-])C(/C=C(\Cl)[N+](=O)[O-])=C(Nc1ccccc1)Nc1ccccc1,-23% (inactive),98% (active),86.8% (active),-7% (inactive),99% (active),88.2% (active),-16% (inactive),98% (active),86.8% (active),1% (inactive),98% (active),82.8% (active),-33% (inactive),99% (active),85.8% (active),27% (inactive),99% (active),80.3% (active)
CNC(=O)N(C)CN(C)C(=O)NC,0% (inactive),9% (inactive),17.1% (inactive) and 17.2% (inactive),-1% (inactive),2% (inactive),-11.9% (inactive) and 17.7% (inactive),-3% (inactive),7% (inactive),4% (inactive) and 19.8% (inactive),-4% (inactive),-9% (inactive),26.8% (inactive) and 18.6% (inactive),-5% (inactive),-8% (inactive),2.8% (inactive) and -19.9% (inactive),-5% (inactive),7% (inactive),3.75% (inactive) and 40.1% (inactive)
O=c1[nH]c(=O)n(C2OC(CO)C(O)C2O)cc1F (stereo not drawn),21% (inactive) and 30% (inactive),96% (active) and 95% (active),96.2% (active) and 93% (active),42% (inactive) and 39% (inactive),99% (active),97.3% (active) and 97.8% (active),65% (inactive) and 80% (active),98% (active),97.8% (active) and 96.1% (active),15% (inactive) and 24% (inactive),96% (active) and 98% (active),90.5% (active) and 92.2% (active),5% (inactive) and -1% (inactive),98% (active) and 97% (active),96.3% (active) and 90.2% (active),24% (inactive) and 6% (inactive),97% (active) and 96% (active),94.8% (active) and 92.2% (active)
